Here are results for 40 compounds from ChEMBL document CHEMBL3988442, “University of Dundee, Small-Polar-MMV Screening Library” (2021).

For the assay, the target named is Shiga toxin 2 (Escherichia coli O157:H7) (UniProt P09385+P09386). The assay is described as follows: E. coli 0.157:H7 Shiga Toxin SOP - stx2 screening assay. The conditions noted are these: 30 µM. Set-up: scale not given: direction of the effect not stated beside the values. It counts as functional.
Take `NC(=O)c1ccc2c(c1)nc1n2CCN(Cc2ccco2)C1`: the Percent Effect is -31.5%.

On to `CCCNC(=O)c1ccc(NC(=O)c2cccc(OCC)c2)cc1`, for which the Percent Effect was -85.2%.

For `CNc1cc2c(nn1)CCN(C(=O)c1ccc(-n3nccc3C)cc1)C2`, the Percent Effect came to 26.8%.

In the case of `Cc1cnn(C2CCCN(C(=O)c3cnc4ccccc4n3)C2)c1` (stereo not given), the Percent Effect turned out to be 25.1%.

`Cc1ccccc1CCNC(=O)C1CC(=O)N(CC(F)(F)F)C1` (stereo not given): the Percent Effect was 9.05%.

In the case of `COc1c(CNCCNC(=O)Cc2ccc(F)cc2)c(C)nn1C`, the Percent Effect came to 30.8%.

As to `CC(C)(C)c1ncc(C(=O)NCCS(N)(=O)=O)s1`, the Percent Effect was determined as 28.8%.

As to `CNS(=O)(=O)c1cccc(C(C)NCc2nccn2C(C)C)c1` (stereo not given), the Percent Effect is -29.6%.

Consider `O=C1CCCN1Cc1nnc2n1CCN(Cc1ccoc1)CC2`, for which the Percent Effect is -17.6%.

As to `COc1ccc(CCC(=O)N2CCCC2Cn2cc(C)cn2)cc1F` (stereo not given), the Percent Effect was determined as 18.7%.

With `COCC1CN(C(=O)C2=CCCCC2)Cc2cnn(CC3CC3)c21` (stereo not given), the Percent Effect is -7.05%.

Consider `O=C(c1cc2cc(F)ccc2[nH]1)N1CCC(Nc2cccnn2)CC1`, for which the Percent Effect is -83.2%.

On to `COC(=O)c1cccc(NC(=O)CCn2nc(-c3cccs3)oc2=O)c1`, for which the Percent Effect was found to be 18.1%.

In the case of `N#Cc1ccc(OCCOc2ccccc2C(=O)N2CCOCC2)cc1`, the Percent Effect was -58.2%.

Consider `CC(C)NC(=O)NCCCc1cc(N)n(-c2ccccc2)n1`, for which the Percent Effect was -2.61%.

Regarding `c1cnnc(N2CCCC2CNCc2cnc(N3CCCC3)nc2)c1` (stereo not given), the Percent Effect is -6.77%.

`CC(=O)Nc1nc(C2CCN(CC(N)=O)CC2)cs1`: the Percent Effect is -8.65%.

As for `CCc1nnc(CNCC2CCCN2c2cccnn2)o1` (stereo not given), the Percent Effect is -52.3%.

`O=S(=O)(NCC1(O)CCOc2ccccc21)c1ccc(Br)s1` (stereo not given): the Percent Effect was 17.9%.

Turning to `Cc1cc(C)n(CCCNC(=O)[C@@H](C)NC(=O)OC(C)(C)C)n1`, the Percent Effect turned out to be 12.1%.

`COCC(=O)N1CCC2(CC1)CCN(Cc1ccccn1)C2=O`: the Percent Effect was 7.27%.

In the case of `CCc1nc(CCNC(=O)C2CCOC2)sc1C` (stereo not given), the Percent Effect amounted to 30.6%.

On to `Cc1noc(C(C)C)c1C(=O)NS(=O)(=O)c1ccc2c(c1)OCCCO2`, for which the Percent Effect was -0.248%.

In the case of `CCCc1n[nH]c(C2CN(CCn3cccn3)CCO2)n1` (stereo not given), the Percent Effect amounted to 6.67%.

For the compound `COc1ccc(CNC(=O)Nc2cccnc2N2CCCC2)cc1O`, the Percent Effect was 10.6%.

For the compound `COCC1CN(CC2CC2)Cc2nn(C)cc21` (stereo not given), the Percent Effect is -5.39%.

Consider `O=S(=O)(Nc1cnn(C2CCOCC2)c1)c1ccc2c(c1)CCO2`, for which the Percent Effect was -15.1%.

On to `CN1CCN(C(=O)[C@H]2C[C@@H]3CCN(c4ncc(F)cn4)C[C@@H]3O2)CC1`, for which the Percent Effect was -18.9%.

For `O=C(c1ccc[nH]1)N1CCC(c2nccn2Cc2ccncc2)CC1`, the Percent Effect is -10.8%.

Regarding `CC(C)(CNC(=O)OC(C)(C)C)NC(=O)C1CC(=O)N(C2CC2)C1` (stereo not given), the Percent Effect was -23.3%.

With `COc1cccc(CN(C)C(=O)Nc2ccc3c(c2)OCCO3)c1`, the Percent Effect was -9.02%.

Turning to `Cc1ccc(N2CC3(CCN(C(=O)c4ccoc4)C3)C2)nn1`, the Percent Effect is -33.4%.

In the case of `NC(=O)NCC(=O)N1C[C@H]2CC[C@@H]1CN(Cc1ccccc1)C2`, the Percent Effect is -8.55%.

For the compound `COc1cccc(CN(C)Cc2cccc(C#N)c2)c1OC`, the Percent Effect was found to be 14.1%.

As for `Cn1ncc2c1NC(=O)CC2c1ccc(O)cc1` (stereo not given), the Percent Effect was -13.8%.

`CCCN1CCCn2nc(CNS(=O)(=O)c3cccc(C#N)c3)cc2C1`: the Percent Effect worked out at 28.5%.

For `Cc1[nH]c2ccccc2c1-c1ccnc(NC[C@H](O)CO)n1`, the Percent Effect was -30.4%.

Regarding `Cc1ccsc1-c1nnc(C2CCN(Cc3ccc(F)cc3)CC2)o1`, the Percent Effect is -123%.

As for `c1cnc(-c2nc(CNCCn3cccn3)cs2)nc1`, the Percent Effect is 5.58%.

For `COC(=O)c1cccc(NC(=O)CN2CCN(S(C)(=O)=O)CC2)c1`, the Percent Effect was determined as 10.4%.
